Binding signal data for 42 sequences are collected here from article PMC7819943, “Rice protein-binding microarrays: a tool to detect cis-acting elements near promoter regions in rice”.

In all, about 39,000 sequences were measured (“fluorescence intensity (a.u.)”: median about 4,300, highest 2% from about 39,000 on). The list comes from a sample in which the highest values are over-represented; it also holds similar and randomly drawn sequences.

The assay addresses T1, OsSMF1 (Oryza sativa, UniProt Q6ZLB0 1-436).
T1 sequence: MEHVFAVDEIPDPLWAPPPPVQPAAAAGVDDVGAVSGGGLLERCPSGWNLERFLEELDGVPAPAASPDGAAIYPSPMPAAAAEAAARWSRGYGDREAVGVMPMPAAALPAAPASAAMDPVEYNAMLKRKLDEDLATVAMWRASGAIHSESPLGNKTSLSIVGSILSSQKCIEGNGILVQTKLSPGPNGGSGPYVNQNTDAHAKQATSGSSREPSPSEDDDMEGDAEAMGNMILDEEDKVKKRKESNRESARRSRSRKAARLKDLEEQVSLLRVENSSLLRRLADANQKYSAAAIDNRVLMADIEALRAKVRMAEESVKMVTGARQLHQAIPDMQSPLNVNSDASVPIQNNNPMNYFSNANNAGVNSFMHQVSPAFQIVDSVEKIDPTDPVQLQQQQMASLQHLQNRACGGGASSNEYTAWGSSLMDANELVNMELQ
The assay can be described thus: protein-binding microarray (RPBM); PBS, 2% BSA, 51.3 ng/ul salmon testes DNA, 50 uM zinc acetate, 200 nM TF, 25 C, 1 h; high values mean tight binding. As to conditions: protein: recombinant; tags: N-terminal polyhistidine and DsRed monomer fusion (pET32a); chain copies: 2; label: CyDye5-dUTP incorporated in the synthesized complementary strand; 3' TTTTT single-stranded linker to array surface; dsDNA, one strand shown. In short, it runs like this:
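The binding signal is fluorescence intensity per array feature (arbitrary units). Readings came from an Axon 4000B scanner after a washed, 2% BSA-blocked, double-stranded custom Agilent array had been incubated for 1 h at 25 °C with 200 nM protein and 50 µM zinc acetate. The protein was a Ni–NTA-purified transcription factor fused N-terminally to polyhistidine and DsRed, expressed in E. coli BL21-CodonPlus.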
In the case of “TTTGCATTGACTTGATATAGTATGTCACCATCACACTATCCGGAGTCACCTAGTGCAG”, the binding signal is 5460 fluorescence intensity (a.u.). The value for “GATGTACTCGAGTATCTTCCCCTTCCTAGTTCCTTCCCTTCGGAGTCACCTAGTGCAG” was 13900 fluorescence intensity (a.u.); that for “ATGAGTGTGAGTGTGGCATGCGTGCATGTGTAATAGTAAACGGAGTCACCTAGTGCAG” was 3480 fluorescence intensity (a.u.). The value for “TTCCATTTCTTCCCCTCGCCAAGGCGAGGCCGCGAGAGGGCGGAGTCACCTAGTGCAG” was 9040 fluorescence intensity (a.u.); that for “ACACGCCACGCCGCCACCTCCACTTCGTTAACCCTTCTCCCGGAGTCACCTAGTGCAG” was 5410 fluorescence intensity (a.u.); that for “GATTCGCGTCCTCCGTTTGCTTCGCTTCTTCTTCTAGAACCGGAGTCACCTAGTGCAG” was 3490 fluorescence intensity (a.u.). For “GATTAAATGGAAGAGAGAATGAATAATTAAGATTTAAAGACGGAGTCACCTAGTGCAG”, the binding signal is 27400 fluorescence intensity (a.u.). The value for “ATACCATATGAGCAAATACGCAGGAATCAGTACTGTATTTCGGAGTCACCTAGTGCAG” was 39500 fluorescence intensity (a.u.); that for “TTATACATGCTCACGTGGCTATGTCATTGCCCTGGGTGGGCGGAGTCACCTAGTGCAG” was 12000 fluorescence intensity (a.u.); that for “CTTCCCGCCGCCGCCACTGCCACGAACAGTTCGCTCACCGCGGAGTCACCTAGTGCAG” was 3200 fluorescence intensity (a.u.). The value for “TTAAATGGTCATTCCTGTGTTTTACAATCATATATCTTACCGGAGTCACCTAGTGCAG” was 3990 fluorescence intensity (a.u.). The value for “TTGGTAGGTTCGACCTACTAGATTGTTGTTGATAATATAACGGAGTCACCTAGTGCAG” was 51700 fluorescence intensity (a.u.). Take “GAGAATTTGCTACTAATTGACTTACCAATTTGGAATTTACCGGAGTCACCTAGTGCAG”: the binding signal was 46100 fluorescence intensity (a.u.). As for “AGTTGGCGTGGATGGCCACGATTCTGGACCCGGGGTTGCCCGGAGTCACCTAGTGCAG”, the binding signal was 3600 fluorescence intensity (a.u.). The value for “ACTTGTCACTTGGTTCACACTAAGAGCACTTGACATATCTCGGAGTCACCTAGTGCAG” was 17900 fluorescence intensity (a.u.); that for “CCGGCCACCGCCCTCCCGCCGCACGGGCCACCGGCCACCGCGGAGTCACCTAGTGCAG” was 3460 fluorescence intensity (a.u.).

With “ACCAATCGCATGACGATATTCCCGCTCCCACAATCGCGTTCGGAGTCACCTAGTGCAG”, the binding signal was 3550 fluorescence intensity (a.u.). For “CCATGTAAGTGCCACGTCAACGCCACGTGGATCGAAGACTCGGAGTCACCTAGTGCAG”, the binding signal is 55500 fluorescence intensity (a.u.). The value for “AAGAATTAAAGAAGCCTTTATAAGAAGAGAAGGCCAAGCTCGGAGTCACCTAGTGCAG” was 60800 fluorescence intensity (a.u.); that for “ATGAAATGGACCTCAAGATCGAGTCATGACAAGACAACGGCGGAGTCACCTAGTGCAG” was 4150 fluorescence intensity (a.u.). Consider “TTTATGATAACTTTGAGTCATATCATTTTGGTAAGTCCTACGGAGTCACCTAGTGCAG”, for which the binding signal was 3140 fluorescence intensity (a.u.). On to “ATTTAATGTTGTCCTAGCTAGATCCATCCAAGGCTCCAAACGGAGTCACCTAGTGCAG”, for which the binding signal was 3590 fluorescence intensity (a.u.). The value for “GAGAATTCTCCACGAAAAGAGGAGAACGAACCACATCAAACGGAGTCACCTAGTGCAG” was 3380 fluorescence intensity (a.u.); that for “TGACCTAGCTAGCTACCTTTTCCCTCTTCCATCACATATACGGAGTCACCTAGTGCAG” was 3800 fluorescence intensity (a.u.). The value for “CAACCAAGCAAGCGGCAGCAGAGCGCGAGTCATGCGACCCCGGAGTCACCTAGTGCAG” was 3180 fluorescence intensity (a.u.); that for “CAGAAACCAACCAACACAAGACACCGACCGACGCCGACCACGGAGTCACCTAGTGCAG” was 8450 fluorescence intensity (a.u.).

“CGCCATGGGAGCACTCCCCATCTTGTCCTCTACCGCCGCGCGGAGTCACCTAGTGCAG”: the binding signal is 3250 fluorescence intensity (a.u.). Consider “GGCAATCATCTTGAAGCATATCAACCCAACCTGATGTTGTCGGAGTCACCTAGTGCAG”, for which the binding signal was 28100 fluorescence intensity (a.u.). The value for “CTGAATTTAGACACCTCAGCGCCACGTCAACTGGCGCTGACGGAGTCACCTAGTGCAG” was 18400 fluorescence intensity (a.u.). Consider “CTCGACATTGCTGGCAATGCCTGGGAGATTGCTTGCCATGCGGAGTCACCTAGTGCAG”, for which the binding signal was 3180 fluorescence intensity (a.u.). The value for “CCTTAGACCTTCTGGATTACATCGTAAGCTGGCTTCTCCTCGGAGTCACCTAGTGCAG” was 3490 fluorescence intensity (a.u.); that for “ATAAAATTTTATGATATATAGATAATAATTTTACTTGCAACGGAGTCACCTAGTGCAG” was 4550 fluorescence intensity (a.u.). The value for “CTCACTGGTATGCTCACCACCACTTTAAGACTGTGTTTGTCGGAGTCACCTAGTGCAG” was 3730 fluorescence intensity (a.u.); that for “CTGCTCCACGCATTCACCAACGCTCCCTGCGATGTTTTAGCGGAGTCACCTAGTGCAG” was 4260 fluorescence intensity (a.u.). The value for “ATTTCATAAAACTGCACATTCTGGGGTTCAAGTTGCAGAACGGAGTCACCTAGTGCAG” was 3170 fluorescence intensity (a.u.).

“CTGCACGTTACTCACGTGGCATCTCCAACTCTACCGCCAACGGAGTCACCTAGTGCAG”: the binding signal was 7570 fluorescence intensity (a.u.).

With “CAAGCAATGCAAGGCAAGAGGTAATTGGCCGTGGAATCCACGGAGTCACCTAGTGCAG”, the binding signal was 4720 fluorescence intensity (a.u.). Take “AGAAGGTTGGAATTTAGTAAGTTGCAGTTACAAATTCAAGCGGAGTCACCTAGTGCAG”: the binding signal is 53200 fluorescence intensity (a.u.). The value for “GCTTGCTTGCTTGCATCCTCCTCACATTCACCACGAGGTTCGGAGTCACCTAGTGCAG” was 3670 fluorescence intensity (a.u.); that for “TTTATCAAATATTTTGTTCCAAAGCTTACATAAGCATATGCGGAGTCACCTAGTGCAG” was 3320 fluorescence intensity (a.u.). For the sequence “TCCTCCTCTCCTCCACACATCCAGGCAGGCAACACAAGAACGGAGTCACCTAGTGCAG”, the binding signal is 41800 fluorescence intensity (a.u.). With “TGCTGCCAGAGTCAGTAGGTGCCCTCTTCCACCTGCAGACCGGAGTCACCTAGTGCAG”, the binding signal is 3270 fluorescence intensity (a.u.).
